Measurements: PubChem BioAssay AID2546 (National Center for Advancing Translational Sciences (NCATS), 2010)
In all, about 310,000 compounds went through this assay and about 11,000 (3.5%) were called active. Roughly 8% stayed inconclusive and do not appear here. Calls come from the whole dose curve; as a rule, active = well fitted inhibition curve with a large enough effect; inconclusive = small, poorly fitted or top-dose-only effect, or effect the other way; inactive = flat fitted curve, though single readings scatter. The list comes from a sample in which actives are over-represented; it also holds similar structures and randomly drawn compounds. Entries that show only a call come without a potency.

Experiment: VP16 counterscreen qHTS for inhibitors of ROR gamma transcriptional activity; note: nearly all actives have a fitted effect of over 50% in size
Settings: Drosophila S2 Gal4-VP16 UAS-luciferase, luminescence, 20 h; series mostly up to 53.6 µM
Source text: NIH Molecular Libraries Probe Production Network [MLPCN]
NIH Chemical Genomics Center [NCGC]
Assay Provider: Dan Littman, New York University
The retinoic acid-related orphan receptor (ROR) gamma is a transcription factor that has a central role in the differentiation of Th17 cells, a subset of T helper cells that secrete the inflammatory cytokines IL-17, IL-17F, and IL-22. Th17 cells have been implicated in graft versus host disease, autoimmune disease and asthma. ROR gamma is induced in naive T helper cells in the presence of TGF-beta combined with IL-6, IL-21, or IL-23, and thereafter directs the expression of the Th17 lineage cytokines. To identify nonspecific inhibitors, a Drosophila Schneider cell line was stably transfected with two vectors: a gene expressing a fusion of the Gal4 DNA binding domain and VP16 transactivation domain under the control of the metallothionine promoter and a Photinus luciferase reporter regulated by the Gal4 binding site enhancer, UAS. […] Small molecule inhibitors that inhibit components common to the RORgt and VP16 assays, such as the Gal4 DNA binding domain or the UAS luciferase reporter, will be active in both assays and thus scored as nonspecific.
For screening, 600 cells in 4 uL/well were dispensed into white solid 1536-well plates (Grenier) using a solenoid-based dispenser. Following transfer of 23 nL compound or DMSO vehicle by a pin tool, the plates were incubated 1 hr at ambient temperature, and 1 uL/well copper sulfate (700 uM final concentration) was added. The plates were centrifuged 15 s at 1000 RPM and incubated 20 hr at ambient temperature. After addition of 1.5 uL Photinus luciferase detection reagent, the plates were incubated 10 min at ambient temperature and then read by a ViewLux (Perkin Elmer) to detect luminescence.
Potency is the fitted concentration of half-maximal effect.

Row | SMILES | Potency
1 | O=C(Nc1nc(-c2ccc(-c3ccccc3)cc2)cs1)c1cnccn1 | 2 µM (active)
2 | COc1ccc([N+](=O)[O-])cc1NCC(=O)c1ccc(C)cc1 | inactive
3 | Cc1cccc(NC(=S)NCc2ccc3[nH]c4c(c3c2)CCCC4)c1 | 7.08 µM (active)
4 | COc1ccc2[nH]c3nc(SCC(=O)NC4CC4)nnc3c2c1 | inactive
5 | O=C(NCc1ccncc1)NC12CC3CC(CC(C3)C1)C2 | inactive
6 | CCOC(=O)c1c(NC(=O)c2ccc(S(=O)(=O)N(C)CC3CCCO3)cc2)sc2c1CC(C)(C)NC2(C)C (stereo not drawn) | inactive
7 | Cc1ccc(C(C)C)c(OCCSc2nc3ccccc3n2CC(=O)O)c1 | inactive
8 | COc1ccccc1C(=O)N(C1=NC(C)CS1)c1ccc(Cl)cc1 (stereo not drawn) | inactive
9 | Cc1csc(NC(=O)NC2(C(F)(F)F)Oc3ccccc3O2)n1 | inactive
10 | C[C@]12CC[C@@H]3c4ccc(O)cc4C[C@@H](CCCCCCCCCS(=O)CCCC(F)(F)C(F)(F)F)C3[C@@H]1CC[C@@H]2O (stereo partly drawn) | inactive
11 | Cc1cc(C)n(CCNS(=O)(=O)c2ccc(Cl)cc2)n1 | inactive
12 | O=Cc1cn(Cc2ccccc2)nc1-c1cccnc1 | inactive
13 | Oc1cccc(/C=N/Nc2ccc(Cl)nn2)c1O | 2.82 µM (active)
14 | CCOC(=O)Cc1csc(NC(=O)CSc2nc(C)cc(=O)[nH]2)n1 | inactive
15 | C=CCc1ccccc1OCC(=O)N/N=C/c1ccccc1OCC | inactive
16 | C/C(=N/OC(=O)c1ccc(Br)cc1)c1ccc(C)cc1 | inactive
17 | Oc1ccc(Cl)cc1/C=N/c1nc2ccccc2[nH]1 | inactive
18 | COc1cc(NC(=O)c2ccccc2)c(OC)cc1NC(=O)Cc1ccccc1 | inactive
19 | O=C(OCc1ccc(Br)cc1)c1cccc(-c2nnc(-c3ccccc3)o2)c1 | inactive
20 | NS(=O)(=O)c1ccccc1NC(=O)c1c(O)c2ccccc2[nH]c1=O | inactive
21 | Cc1cccc(C)c1OCCN1CCOCC1 | inactive
22 | CCOC(=O)C1(O)CC(C)=NN1C(=O)c1cccc(Br)c1 (stereo not drawn) | inactive
23 | COC(=O)c1ccccc1NC(=O)CSc1n[nH]c(-c2ccncc2)n1 | inactive

Row | SMILES | Potency
24 | Fc1ccccc1/C=N/n1c(-c2cccnc2)n[nH]c1=S | inactive
25 | Cn1nccc1CNC(=O)c1ccnn1C | inactive
26 | CC1CCCC(C)N1C(=O)CSc1nnnn1C1CCCC1 (stereo not drawn) | inactive
27 | CCc1ccc(N(CC(=O)Nc2sc3c(c2C(=O)OC)CCCC3)S(C)(=O)=O)cc1 | inactive
28 | Cc1ccc(C(=O)Nc2nnc(C3=COCCO3)o2)cc1C | 0.282 µM (active)
29 | CCC(=C/c1sc2ccc3ccccc3c2[n+]1C)/C=C1\Sc2ccc3ccccc3c2N1C | 1 µM (active)
30 | CC1CCCN(CCCNC(=O)CN2C(=O)COc3ccc(S(=O)(=O)N4CCOCC4)cc32)C1 (stereo not drawn) | inactive
31 | CC1(C)Cc2c(cnn2-c2cccc(F)c2)C(NC(=O)c2cc[n+]([O-])cc2)C1 (stereo not drawn) | inactive
32 | COc1cccc(NC(=S)NCc2ccccn2)c1 | inactive
33 | CN(C)/C=C1/C(=O)Nc2ccccc21 | inactive
34 | CCC(=O)NCCc1nc2ccccc2n1CC | inactive
35 | CCC(=O)Nc1ccc2nc(C)n(Cc3ccccc3Cl)c(=O)c2c1 | inactive
36 | CS(=O)(=O)N1CCc2nc(-c3ccccc3)sc2C1 | inactive
37 | O=C(c1cc(C(F)(F)F)cc(C(F)(F)F)c1)N1CCC2(CC1)CN(c1ccncc1)C2 | inactive
38 | COc1cc(SC)ccc1C(=O)Nc1nc(C)cs1 | 3.98 µM (active)
39 | COc1ccc(C(=O)Nc2ccccc2C(=O)N/N=C/c2ccc(O)c(OC)c2)cc1 | 0.316 µM (active)
40 | COc1ccc2ccccc2c1/C=N/NC(=O)c1cc(C)[nH]n1 | inactive
41 | Cc1nn(C)cc1C(=O)Nc1ccccc1Br | inactive
42 | COc1cccc(/C=N/Nc2ncc(C(F)(F)F)cc2Cl)c1O | 3.16 µM (active)
43 | CC(=O)c1ccc(N2Cc3ccccc3C2)cc1 | inactive
44 | COc1ccc(CSc2nnnn2-c2ccc(O)cc2)cc1F | inactive
45 | CCOC(=O)c1c(C)[nH]c(=S)c(C#N)c1-c1ccccc1 | 17.8 µM (active)
46 | COc1ccc(C(=O)NCC(=O)N/N=C/c2ccc([N+](=O)[O-])o2)cc1OC | inactive

Row | SMILES | Potency
47 | COc1ccc2c(c1OC)C(=O)N(c1ccc(O)cc1)C2 | inactive
48 | CC(=O)NCC(O)c1ccc([N+](=O)[O-])cc1 (stereo not drawn) | inactive
49 | Cc1cc(Cl)c(S(=O)(=O)NCc2cccnc2)cc1OCC(N)=O | inactive
50 | O=C(Nc1ccc(F)cc1)C(=O)c1cn(CC(=O)N2CCOCC2)c2ccccc12 | inactive
51 | CSc1nnc(C2CCCN(CC(=O)Nc3ccccc3N3CCOCC3)C2)n1C(C)C (stereo not drawn) | inactive
52 | O=C(NCCc1nnc2ccc(SCC(=O)N3CCOCC3)nn12)c1ccccc1 | inactive
53 | O=C(NC(=S)N1CCCCC1c1cccnc1)c1ccccc1 (stereo not drawn) | 4.47 µM (active)
54 | O=C1N=C(N2CCc3ccccc3C2)S/C1=C\c1ccc(O)cc1 | 1.58 µM (active)
55 | Cn1ccnc1SCC(=O)Nc1ccc2c(c1)OCCO2 | inactive
56 | O=C(Nc1cccc(S(=O)(=O)Nc2ccc(Cl)cc2)c1)c1ccc2c(c1)OCCO2 | 0.794 µM (active)
57 | Oc1ccc(-c2cccc(-c3ccc(O)cc3)c2)cc1 | inactive
58 | CN(c1ccc2nc3ccccc3c(=O)n2n1)C1CCCCC1 | 1.12 µM (active)
59 | O=C(NCCc1ccc(Cl)cc1)c1cccc(N2CCCC2=O)c1 | inactive
60 | CCOC(=O)C1CCN(C(=O)C2CCCN(S(=O)(=O)c3ccc(OC)c(Cl)c3)C2)CC1 (stereo not drawn) | inactive
61 | C/C(=N\NC(=O)Cc1ccc(Br)cc1)c1cccnc1 | inactive
62 | CC(C)c1c(C(=O)N/N=C/c2ccc(-c3ccccc3)cc2)nnn1-c1nonc1N | inactive
63 | O=C(NNC(=S)Nc1ccc(F)cc1)[C@H]1C[C@@H]1c1ccccc1 | inactive
64 | c1c2c(cc3sc(N4CCCCC4)nc13)OCCO2 | 1.26 µM (active)
65 | O=C(CCCl)Nc1ccc(S(=O)(=O)NCc2ccco2)cc1 | inactive
66 | CC(C)c1ccc(NC(=O)NC2CCCCC2)cc1 | inactive
67 | CCC(=O)Nc1nc(C)c(C(=O)Nc2cccc(Cl)c2)s1 | inactive
68 | Cc1ccc(CN2CCC(n3nccc3NC(=O)CCCc3ccccc3)CC2)o1 | inactive
